From the supplement of paper PMC10849652
The full data set covers some 7,900 targets. This sample favours those with a hit. About 0.6% of all pairs of compound and target were hits.

Assays:
Experiment in all cases: log2 fold change, soluble protein after heating vs DMSO (PISA); higher = thermal stabilisation; K562 cells, 10 uM, 30 min; active = over 0.2 and 3.5 SD of the protein, either way, in both replicates (recomputed)
[1] = compound: C1=CC=C(C=C1)[C@H](COC2=CC3=C(C=C2)NC(=O)N3)NC(=O)C4=CC=CN(C4=O)CC5=CC(=C(C=C5)F)F
Summary of the method: (§1)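 K562 cells at 2×10^6 cells/mL were given 10 μM compound for 30 min. Aliquots then went through 3 min of heating across 48°C-58°C, were pooled, and were extracted in PBS with 0.5% NP-40 at 4°C, and the supernatant after 21,000xg for 90 min was quantified by TMTpro 16plex LC-MS/MS with channel sums equalised. Thermal stability relative to control samples, from duplicates, is given as log2 fold change.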

[2] = compound: CC1=C(SC2=C1C(=N[C@H](C3=NN=C(N32)C)CC(=O)N)C4=CC=C(C=C4)Cl)C
Summary of the method: as §1

[3] = compound: CC1=C2C(=CC=C1)N=C(N(C2=O)C3=CC=CC=C3C)CN4C=NC5=C(N=CN=C54)N
Summary of the method: as §1

[4] = compound: Cc1sc2c(c1C)C(c1ccc(Cl)cc1)=N[C@@H](CC(=O)OC(C)(C)C)c1nnc(C)n1-2
Summary of the method: as §1

[5] = compound: c1ccc([C@@H]2C[C@H]2NC2CCNCC2)cc1
Summary of the method: as §1

Measured: log2 fold change

H1FX (UniProt Q92522)
inactive: [1] 0.088 | [2] -0.146 | [3] -0.21 | [4] 0.135 | [5] -0.005

HNRNPK isoform 3 (UniProt P61978)
inactive: [1] 0.014 | [3] 0.074 | [4] 0.061

HBQ1 (UniProt P09105)
Chain of UniProt P09105 (P09105 whole entry, looked up): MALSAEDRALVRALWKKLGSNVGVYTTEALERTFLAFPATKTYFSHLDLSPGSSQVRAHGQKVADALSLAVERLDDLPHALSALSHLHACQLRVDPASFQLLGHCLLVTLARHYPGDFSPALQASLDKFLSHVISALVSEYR
inactive: [1] 0.023 | [2] 0.135 | [3] 0.092 | [4] -0.147 | [5] -0.037

FYB1 isoform 3 (UniProt O15117)
Chain of UniProt O15117 (O15117 whole entry, looked up): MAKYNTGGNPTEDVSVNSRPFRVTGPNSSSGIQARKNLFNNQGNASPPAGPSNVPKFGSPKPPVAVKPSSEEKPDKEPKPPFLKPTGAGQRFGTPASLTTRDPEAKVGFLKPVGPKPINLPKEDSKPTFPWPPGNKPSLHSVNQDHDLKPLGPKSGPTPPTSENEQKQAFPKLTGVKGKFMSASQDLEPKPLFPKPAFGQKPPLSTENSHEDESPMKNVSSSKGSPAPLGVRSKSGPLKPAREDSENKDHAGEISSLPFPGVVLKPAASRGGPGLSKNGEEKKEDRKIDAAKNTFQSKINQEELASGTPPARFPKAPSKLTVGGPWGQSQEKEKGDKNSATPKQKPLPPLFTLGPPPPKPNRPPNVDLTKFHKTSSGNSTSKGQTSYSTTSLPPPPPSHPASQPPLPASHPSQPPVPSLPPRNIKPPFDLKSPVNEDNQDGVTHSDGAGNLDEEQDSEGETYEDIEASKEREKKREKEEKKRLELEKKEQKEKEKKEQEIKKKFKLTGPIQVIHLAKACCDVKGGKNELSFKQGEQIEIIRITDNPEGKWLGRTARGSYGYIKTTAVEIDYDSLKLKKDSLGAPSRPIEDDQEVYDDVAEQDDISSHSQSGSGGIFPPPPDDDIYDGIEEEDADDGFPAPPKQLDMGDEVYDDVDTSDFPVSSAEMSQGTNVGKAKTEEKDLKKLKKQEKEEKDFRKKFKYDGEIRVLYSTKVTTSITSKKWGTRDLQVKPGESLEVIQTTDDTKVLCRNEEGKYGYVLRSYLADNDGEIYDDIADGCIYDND
inactive: [1] -0.09 | [3] 0.005 | [4] -0.017

GOLGA6B (UniProt A6NDN3)
inactive: [1] 0.043 | [3] 0.19

HDAC6 (UniProt Q9UBN7)
Chain of UniProt Q9UBN7 (Q9UBN7 whole entry, looked up): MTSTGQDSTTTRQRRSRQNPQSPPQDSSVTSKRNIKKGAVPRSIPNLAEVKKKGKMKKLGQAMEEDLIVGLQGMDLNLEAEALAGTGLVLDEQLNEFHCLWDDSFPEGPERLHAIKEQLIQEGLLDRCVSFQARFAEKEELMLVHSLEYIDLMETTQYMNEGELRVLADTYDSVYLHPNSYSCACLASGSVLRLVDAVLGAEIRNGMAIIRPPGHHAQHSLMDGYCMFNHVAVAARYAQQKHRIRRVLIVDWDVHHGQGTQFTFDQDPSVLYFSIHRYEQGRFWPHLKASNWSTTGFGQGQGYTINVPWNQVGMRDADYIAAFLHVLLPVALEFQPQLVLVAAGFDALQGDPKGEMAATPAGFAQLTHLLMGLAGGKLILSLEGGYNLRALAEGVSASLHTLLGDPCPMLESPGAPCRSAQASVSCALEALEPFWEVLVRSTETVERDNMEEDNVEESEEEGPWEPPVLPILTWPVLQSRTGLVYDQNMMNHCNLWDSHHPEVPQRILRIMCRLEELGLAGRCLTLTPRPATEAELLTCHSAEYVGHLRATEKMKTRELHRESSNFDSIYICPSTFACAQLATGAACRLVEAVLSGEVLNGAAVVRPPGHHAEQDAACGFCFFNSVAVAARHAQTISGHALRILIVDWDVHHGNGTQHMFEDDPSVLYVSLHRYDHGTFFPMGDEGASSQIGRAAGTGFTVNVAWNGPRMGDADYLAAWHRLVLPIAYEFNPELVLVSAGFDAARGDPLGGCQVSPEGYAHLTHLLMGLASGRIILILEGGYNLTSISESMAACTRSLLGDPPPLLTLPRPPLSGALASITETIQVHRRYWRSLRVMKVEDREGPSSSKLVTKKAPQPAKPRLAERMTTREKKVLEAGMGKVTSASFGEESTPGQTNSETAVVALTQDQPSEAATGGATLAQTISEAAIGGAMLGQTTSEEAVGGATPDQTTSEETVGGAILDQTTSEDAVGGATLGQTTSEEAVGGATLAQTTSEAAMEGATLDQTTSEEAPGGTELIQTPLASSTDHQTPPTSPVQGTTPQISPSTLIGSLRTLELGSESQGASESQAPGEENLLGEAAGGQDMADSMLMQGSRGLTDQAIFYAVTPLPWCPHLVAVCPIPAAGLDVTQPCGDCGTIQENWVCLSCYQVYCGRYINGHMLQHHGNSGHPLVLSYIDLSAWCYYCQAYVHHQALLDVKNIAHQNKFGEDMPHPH
inactive: [1] 0.159 | [2] 0.008 | [3] -0.001 | [4] -0.002 | [5] 0.009

FUCA1 (UniProt P04066)
Chain of UniProt P04066 (P04066 whole entry, looked up): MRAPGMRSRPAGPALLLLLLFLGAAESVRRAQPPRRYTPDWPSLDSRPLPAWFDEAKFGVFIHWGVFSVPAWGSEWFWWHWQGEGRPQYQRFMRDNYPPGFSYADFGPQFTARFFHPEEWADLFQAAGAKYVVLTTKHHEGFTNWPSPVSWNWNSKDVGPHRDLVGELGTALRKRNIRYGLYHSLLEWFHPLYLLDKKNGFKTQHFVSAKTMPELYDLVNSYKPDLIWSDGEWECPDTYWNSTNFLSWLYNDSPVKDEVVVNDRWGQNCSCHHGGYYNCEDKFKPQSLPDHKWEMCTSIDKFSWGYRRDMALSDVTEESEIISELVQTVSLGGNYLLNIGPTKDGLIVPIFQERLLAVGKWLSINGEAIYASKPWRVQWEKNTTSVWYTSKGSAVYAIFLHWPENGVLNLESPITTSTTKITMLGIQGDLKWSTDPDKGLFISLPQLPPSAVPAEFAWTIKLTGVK
inactive: [1] -0.001 | [2] 0.058 | [3] 0.03 | [4] 0.018 | [5] 0.053

HMG20A (UniProt Q9NP66)
active: [5] 0.536
inactive: [1] 0.07 | [2] -0.085 | [3] 0.048 | [4] 0.048

GPS2 (UniProt Q13227)
inactive: [1] 0.015 | [3] 0 | [4] 0.039

IDH3A isoform 2 (UniProt P50213)
inactive: [1] 0.118 | [2] 0.251 | [4] -0.069 | [5] -0.059

FHOD1 (UniProt Q9Y613)
inactive: [1] -0.033 | [2] -0.065 | [3] 0.086 | [5] -0.034

GSE1 (UniProt Q14687)
Chain of UniProt Q14687 (Q14687 whole entry, looked up): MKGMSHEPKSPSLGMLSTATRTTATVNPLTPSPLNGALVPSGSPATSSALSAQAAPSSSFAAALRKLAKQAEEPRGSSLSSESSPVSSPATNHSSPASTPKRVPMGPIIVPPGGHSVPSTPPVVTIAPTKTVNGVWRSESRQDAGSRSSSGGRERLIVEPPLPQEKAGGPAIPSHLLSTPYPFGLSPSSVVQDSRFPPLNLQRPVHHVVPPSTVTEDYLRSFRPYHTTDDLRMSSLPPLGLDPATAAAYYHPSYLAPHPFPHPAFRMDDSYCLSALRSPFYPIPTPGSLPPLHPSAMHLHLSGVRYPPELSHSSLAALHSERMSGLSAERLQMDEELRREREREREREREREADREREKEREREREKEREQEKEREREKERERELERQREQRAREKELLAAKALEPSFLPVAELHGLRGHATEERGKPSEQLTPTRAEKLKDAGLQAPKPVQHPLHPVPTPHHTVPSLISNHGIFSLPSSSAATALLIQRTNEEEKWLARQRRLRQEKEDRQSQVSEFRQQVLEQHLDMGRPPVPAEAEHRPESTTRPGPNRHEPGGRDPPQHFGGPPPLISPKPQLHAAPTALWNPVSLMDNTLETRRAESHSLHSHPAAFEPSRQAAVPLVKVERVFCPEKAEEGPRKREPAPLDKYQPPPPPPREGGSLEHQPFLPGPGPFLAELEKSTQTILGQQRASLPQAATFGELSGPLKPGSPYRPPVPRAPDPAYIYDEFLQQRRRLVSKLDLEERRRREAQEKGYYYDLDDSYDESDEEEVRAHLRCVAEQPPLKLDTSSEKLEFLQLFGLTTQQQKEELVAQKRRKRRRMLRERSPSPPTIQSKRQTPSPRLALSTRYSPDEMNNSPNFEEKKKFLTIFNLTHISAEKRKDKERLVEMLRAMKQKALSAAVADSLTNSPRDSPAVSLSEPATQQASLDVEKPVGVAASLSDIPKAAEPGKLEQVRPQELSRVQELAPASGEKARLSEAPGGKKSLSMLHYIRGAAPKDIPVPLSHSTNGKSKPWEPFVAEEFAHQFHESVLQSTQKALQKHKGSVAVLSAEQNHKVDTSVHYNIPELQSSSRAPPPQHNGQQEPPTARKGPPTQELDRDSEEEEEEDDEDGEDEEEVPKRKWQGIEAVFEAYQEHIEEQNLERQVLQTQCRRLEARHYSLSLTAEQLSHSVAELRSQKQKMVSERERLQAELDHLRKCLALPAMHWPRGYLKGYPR
active: [5] 1.45
inactive: [1] -0.151 | [2] 0.029 | [3] 0.008

HIP1 (UniProt O00291)
inactive: [1] 0.137 | [2] -0.009 | [3] 0.106 | [4] 0.019 | [5] 0.045

HNRNPK isoform 2 (UniProt P61978)
inactive: [1] -0.027 | [2] 0.012 | [3] 0.047 | [4] -0.023 | [5] 0.013

FCHO1 (UniProt O14526)
inactive: [2] 0.013 | [3] 0.125 | [4] 0.022 | [5] -0.065

FIZ1 (UniProt Q96SL8)
Chain of UniProt Q96SL8 (Q96SL8 whole entry, looked up): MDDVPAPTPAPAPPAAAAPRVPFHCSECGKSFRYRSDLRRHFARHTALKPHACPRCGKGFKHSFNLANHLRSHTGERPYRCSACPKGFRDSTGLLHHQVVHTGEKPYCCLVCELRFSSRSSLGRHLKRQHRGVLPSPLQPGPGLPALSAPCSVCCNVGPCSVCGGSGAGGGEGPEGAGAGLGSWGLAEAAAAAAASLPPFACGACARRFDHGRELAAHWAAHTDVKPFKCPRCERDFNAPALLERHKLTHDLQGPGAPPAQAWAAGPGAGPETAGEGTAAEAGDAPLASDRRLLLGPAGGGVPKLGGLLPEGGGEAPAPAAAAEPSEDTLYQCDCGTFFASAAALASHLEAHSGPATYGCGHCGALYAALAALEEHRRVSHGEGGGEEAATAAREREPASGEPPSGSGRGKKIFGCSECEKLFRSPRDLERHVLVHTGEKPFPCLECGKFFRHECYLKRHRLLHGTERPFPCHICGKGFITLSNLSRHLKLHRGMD
inactive: [2] -0.297 | [3] -0.097 | [5] 0.044

HTATIP2 isoform 3 (UniProt Q9BUP3)
inactive: [1] 0.063 | [2] 0.031 | [3] 0.059 | [4] 0.028 | [5] -0.03

HNRNPUL1 (UniProt M0R247)
inactive: [2] 0.079 | [4] 0.204 | [5] 0.122

IGF2 isoform 3 (UniProt P01344)
inactive: [3] 0.077

GSR (UniProt P00390)
inactive: [1] 0.006 | [2] 0.044 | [3] 0.034 | [4] -0.023 | [5] -0.003

FOXO3 (UniProt O43524)
inactive: [2] 0.065 | [3] 0.012 | [4] 0.125 | [5] -0.039

GNAI3 (UniProt P08754)
Chain of UniProt P08754 (P08754 whole entry, looked up): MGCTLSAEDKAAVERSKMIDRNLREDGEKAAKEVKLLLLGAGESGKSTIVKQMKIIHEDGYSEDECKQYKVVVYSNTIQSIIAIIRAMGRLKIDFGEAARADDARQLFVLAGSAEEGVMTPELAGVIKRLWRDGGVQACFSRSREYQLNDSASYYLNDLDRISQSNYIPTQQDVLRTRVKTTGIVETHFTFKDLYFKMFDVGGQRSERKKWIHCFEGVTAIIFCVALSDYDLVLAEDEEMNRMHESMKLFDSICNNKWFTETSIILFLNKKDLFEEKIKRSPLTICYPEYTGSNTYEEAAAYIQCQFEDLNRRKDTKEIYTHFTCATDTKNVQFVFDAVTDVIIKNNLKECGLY
inactive: [1] -0.005 | [2] 0.019 | [3] 0.011 | [4] -0.154 | [5] -0.032

GEMIN2 (UniProt O14893)
Chain of UniProt O14893 (O14893 whole entry, looked up): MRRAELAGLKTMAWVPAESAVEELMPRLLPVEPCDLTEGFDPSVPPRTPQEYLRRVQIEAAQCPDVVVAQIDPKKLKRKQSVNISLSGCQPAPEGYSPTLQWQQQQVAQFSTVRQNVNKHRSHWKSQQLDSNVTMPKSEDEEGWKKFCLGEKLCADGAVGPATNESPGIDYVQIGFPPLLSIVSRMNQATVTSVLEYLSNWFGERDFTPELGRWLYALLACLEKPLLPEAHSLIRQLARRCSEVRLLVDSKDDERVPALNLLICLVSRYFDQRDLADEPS
inactive: [1] 0.044 | [2] 0.013 | [3] -0.049 | [5] 0.025

GAK (UniProt O14976)
inactive: [2] 0.095 | [3] -0.032 | [4] 0.078 | [5] -0.209

FCF1 (UniProt Q9Y324)
inactive: [3] -0.362 | [4] 0.248
